Reference: PubChem BioAssay (Tox21)
Where “and” joins values, the source holds several entries; their conditions need not be identical. Equal values may be shown once. Records with an inconclusive call do not appear. Unmarked numbers belong to inactive results. Calls of active or inactive are those of the source. The call rests on the fitted dose curve; in most records, active means well fitted cell-killing curve with a large enough effect in the repeat runs; inconclusive means weak or mixed curves; inactive means flat fitted curve, though single readings scatter.

test: qHTS assay to identify small molecule antagonists of the TGF-beta/Smad signaling pathway - cell viability counter screen (AID 1346824); details: SBE-bla HEK293T viability, CellTiter-Glo luminescence; series mostly up to 76.8 µM; viability change, negative = cytotoxic: at the top concentration; further: nearly all actives have a fitted effect of over 50% in size
Source text: U.S. Tox21 Program National Center for Advancing Translational Sciences [NCATS] NIH Chemical Genomics Center [NCGC] U.S. Environmental Protection Agency [EPA] National Institutes of Environmental Health Sciences [NIEHS] National Toxicology Program [NTP] U.S. Food and Drug Administration [FDA] Tox21 Assay Overview: Transforming growth factor beta (TGF-beta) superfamily consists of a large number of structurally related dimeric proteins that act as hormones or local mediators in regulating a wide range of biological functions. This superfamily includes TGF-betas themselves, the bone morphogenetic proteins (BMPs) and the activins. These ligands induce oligomerization of serine/threonine receptor kinases and phosphorylate the cytoplasmic signaling molecules of Smad protein family. CellSensor SBE-bla HEK 293T cell line (Life Technologies, Carlsbad, CA), responsive to TGF-beta was used to screen Tox21 10K compound library for identification of agonists/antagonists of the Smad signaling pathway. This cell line contains a beta-lactamase reporter gene under control of the Smad binding element (SBE) stably integrated into HEK 293T cells. Also cytotoxicity of the compounds was tested in parallel by measuring the cell viability using CellTiter-Glo assay system in the same wells.
Tox21 Assay Protocol Summary: SBE-bla HEK 293T cells were dispensed at 4,000/well in 5 uL of assay medium into black wall/clear-bottom 1536-well plates using a Multidrop Combi (ThermoFisher Scientific, Waltham, MA) dispenser. After the assay plates were incubated at 37 C and 5% CO2 for an overnight, 23 nL of compounds dissolved in DMSO, positive controls or DMSO only was transferred to the assay plate by a Pintool station (Kalypsys, San Diego, CA). Compound transfer was followed by the addition of 1 uL of 0.25 ng/mL TGF-beta1 or assay buffer using two separate tips of Flying Reagent Dispenser (FRD, Aurora Discovery, San Diego, CA). The assay plates were incubated at 37 C and 5% CO2 for 5 hr. One uL of LiveBLAzer B/G FRET substrate (Life Technologies) was added using a Flying Reagent Dispenser (FRD, Aurora Discovery, San Diego, CA) and the plates were incubated at room temperature for 2 hr. Fluorescence intensity (405 nm excitation, 460 nm and 530 nm emissions) was measured using an Envision plate reader (PerkinElmer, Shelton, CT). For cytotoxicity read, 4 uL of CellTiter-Glo reagent (Promega Corporation, Madison, WI) was added to each well of the assay plates using FRD. After 30 min incubation at room temperature, the luminescence intensity was measured using ViewLux plate reader (PerkinElmer).
On the % scale 0 is the no-effect control and ±100 the full control effect; potency means the concentration at half of the fitted maximal effect.

| SMILES | viability change, negative = cytotoxic | Potency |
| --- | --- | --- |
| CC(Cc1ccc(C(C)(C)C)cc1)CN1C[C@@H](C)O[C@@H](C)C1 (stereo not given in full) | -17.1% | – |
| N#CNC#N | -4.07% | – |
| CCCCCCCCc1ccc(O)cc1 | -26.9% | – |
| Oc1ccc(C(=C(Cl)Cl)c2ccc(O)cc2)cc1 | -2.5% | – |
| Oc1c(Br)c(Br)c(Br)c(Br)c1Br | -20.1% | – |
| Fc1ccc(Oc2ccnc3cc(Cl)cc(Cl)c23)cc1 | 2.89% | – |
| Cc1cc(C(F)(C(F)(F)F)C(F)(F)F)ccc1NC(=O)c1cccc(I)c1C(=O)NC(C)(C)CS(C)(=O)=O | -11.2% [at 35.3 µM] | – |
| Nc1ccc(Cl)cc1C(=O)c1ccccc1 | -7.06% | – |
| O=C(CBr)c1ccc(O)cc1 | -0.562% | – |
| C=COCCCl | 11.9% | – |
| C[C@@H](Oc1ccc(Cl)cc1Cl)C(=O)O | 6.46% | – |
| Cc1cc(C)cc(OP(=O)(Oc2cc(C)cc(C)c2)Oc2cc(C)cc(C)c2)c1 | -19.5% | – |
| CN(C)C(=S)[S-].CN(C)C(=S)[S-].[Cu+2] | – | 4.23 µM (active) |
| Nc1ccccc1C(=O)Oc1ccc2ccccc2c1 | -2.44% | – |
| Cn1[nH]nnc1=S | 9.32% | – |
| c1ccc(OCC2CO2)cc1 (stereo not given) | -7.7% | – |
| Clc1ccc(C(c2ccccc2Cl)C(Cl)(Cl)Cl)cc1 (stereo not given) | – | inactive |
| CN(CCCC(O)c1cccnc1)N=O (stereo not given) | 5.17% | – |
| COc1cc(N)c(Cl)cc1C(=O)NC1CN2CCC1CC2 (stereo not given) | -1.42% [at 35.3 µM] | – |
| COc1ccc(OC)c(C=O)c1 | -0.232% | – |

| SMILES | viability change, negative = cytotoxic | Potency |
| --- | --- | --- |
| FC(Cl)(Cl)Cl | 11.6% | – |
| CCCCCCCCCCCCCN1CC(C)OC(C)C1 (stereo not given) | -0.463% | – |
| ClC1=C(Cl)[C@]2(Cl)[C@@H]3[C@@H](Cl)[C@H](Cl)C[C@@H]3[C@@]1(Cl)C2(Cl)Cl | -1.25% | – |
| COc1ccc(N)cc1N | – | 7.14 µM (active) and 21 µM (active) |
| C=CCOC(N)=O | -1.19% | – |
| NC(=O)c1ccc(N)nc1 | -29.4% | – |
| C[C@]12CC[C@@H]3c4ccc(OC(=O)N(CCCl)CCCl)cc4CC[C@H]3[C@@H]1CC[C@@H]2O | -0.0883% [at 35.3 µM] | – |
| C[C@H]1CC[C@@H]2[C@@H](C)[C@H]3[C@H](C[C@H]4[C@@H]5CC=C6CC(O[C@@H]7O[C@H](CO)[C@H](O)[C@H](O[C@@H]8O[C@H](CO)[C@@H](O)[C@H](O)[C@H]8O)[C@H]7O[C@H]7O[C@@H](C)[C@H](O)[C@@H](O)[C@H]7O)CC[C@]6(C)[C@H]5CC[C@]34C)N2C1 (stereo not given in full) | – | 12.7 µM (active) |
| S=C=Nc1cccc2ccccc12 | -11.4% | – |
| O=C(O)c1cc[c]([Hg][Cl])cc1 | -19.2% | – |
| Oc1c(Cl)c(Cl)cc(Cl)c1Cl | -15.4% | – |
| ClC1=C(Cl)C2(Cl)C3C(Cl)C(Cl)CC3C1(Cl)C2(Cl)Cl (stereo not given) | – | inactive |
| Oc1cc(Cl)c(Cl)c(Cl)c1 | -18% | – |
| CCOC(=O)c1ccccc1S(=O)(=O)NC(=O)Nc1nc(Cl)cc(OC)n1 | 15.6% | – |
| CC(=O)c1ccc(-c2ccccc2)cc1 | -1.05% | – |
| N#CCCSCCC#N | 2.52% | – |
| Oc1ccc2ccc3cccc4ccc1c2c34 | -13.4% | – |
| CCC[CH2][Sn]([CH2]CCC)([CH2]CCC)[O]C(=O)c1ccccc1 | – | 3.47 µM (active) |
| CC(C)CCCCCCCOP(=O)(Oc1ccccc1)Oc1ccccc1 | -14.4% | – |
| CCN | 0.275% | – |
